Experimental data as given in the supplement of paper PMC7765376.
Counter-ions that a name gives are not always drawn. Whole data set: some 1,500 compounds, median “Excess HSA synergy score (sum over dose matrix of excess over highest single agent)” near 43, cut for the lowest 2% near -900. What follows is part of a selection rich in the lowest values, with near analogues and random picks from the rest.

Tested on: PEO-1
Experiment: Excess HSA synergy score (sum over dose matrix of excess over highest single agent) (score (summed % response)); higher = less synergy / more antagonism (negative = synergy)
Settings: 72 h, read-out: viability/apoptosis luminescence (CellTiter-Glo or Caspase3-Glo / not stated per table)
[1] = matrix design: 6x6, 5-fold dilutions (primary screen)
[2] = matrix design: 10x10, 9-step dilutions (confirmatory)

| Structure (SMILES) | Excess HSA synergy score [1] | Excess HSA synergy score [2] |
| --- | --- | --- |
| CCOC(=O)N1c2ccc(C(F)(F)F)cc2[C@@H](N(Cc2cc(C(F)(F)F)cc(C(F)(F)F)c2)C(=O)OC)C[C@H]1CC [Torcetrapib] + CC[C@H](NC(=O)[C@H](C)NC)C(=O)N1C[C@@H](O)C[C@H]1Cc1c(-c2[nH]c3cc(F)ccc3c2C[C@@H]2C[C@H](O)CN2C(=O)[C@H](CC)NC(=O)[C@H](C)NC)[nH]c2cc(F)ccc12 [Birinapant] | -42.4 |  |
| N=C(NCCCCCCNC(=N)NC(=N)Nc1ccc(Cl)cc1)NC(=N)Nc1ccc(Cl)cc1 [Chlorhexidine] + CC[C@H](NC(=O)[C@H](C)NC)C(=O)N1C[C@@H](O)C[C@H]1Cc1c(-c2[nH]c3cc(F)ccc3c2C[C@@H]2C[C@H](O)CN2C(=O)[C@H](CC)NC(=O)[C@H](C)NC)[nH]c2cc(F)ccc12 [Birinapant] | -4.24 |  |
| C/C(=N\NC(=S)N1CCC1)c1ccccn1 + CC[C@H](NC(=O)[C@H](C)NC)C(=O)N1C[C@@H](O)C[C@H]1Cc1c(-c2[nH]c3cc(F)ccc3c2C[C@@H]2C[C@H](O)CN2C(=O)[C@H](CC)NC(=O)[C@H](C)NC)[nH]c2cc(F)ccc12 [Birinapant] | -323 | -1630 |
| CN1CCCC(n2nc(Cc3ccc(Cl)cc3)c3ccccc3c2=O)CC1 (stereo not drawn) [Azelastine hydrochloride] + CC[C@H](NC(=O)[C@H](C)NC)C(=O)N1C[C@@H](O)C[C@H]1Cc1c(-c2[nH]c3cc(F)ccc3c2C[C@@H]2C[C@H](O)CN2C(=O)[C@H](CC)NC(=O)[C@H](C)NC)[nH]c2cc(F)ccc12 [Birinapant] | -156 |  |
| COc1ccc(-c2ccc3c(N4CCOCC4)nc(N4C[C@@H](C)O[C@@H](C)C4)nc3n2)cc1CO + CC[C@H](NC(=O)[C@H](C)NC)C(=O)N1C[C@@H](O)C[C@H]1Cc1c(-c2[nH]c3cc(F)ccc3c2C[C@@H]2C[C@H](O)CN2C(=O)[C@H](CC)NC(=O)[C@H](C)NC)[nH]c2cc(F)ccc12 [Birinapant] | -161 |  |
| CN(C)c1nc(Cc2ccc(NC(=O)c3ccc4ccccc4c3)cc2)nc(Cl)c1CC(=O)O + CC[C@H](NC(=O)[C@H](C)NC)C(=O)N1C[C@@H](O)C[C@H]1Cc1c(-c2[nH]c3cc(F)ccc3c2C[C@@H]2C[C@H](O)CN2C(=O)[C@H](CC)NC(=O)[C@H](C)NC)[nH]c2cc(F)ccc12 [Birinapant] | 169 |  |
| Nc1nc(=O)c2c([nH]1)NCC(CNc1ccc(C(=O)N[C@@H](CCC(=O)O)C(=O)O)cc1)N2C=O (stereo partly drawn) [Calcium folinate] + CC[C@H](NC(=O)[C@H](C)NC)C(=O)N1C[C@@H](O)C[C@H]1Cc1c(-c2[nH]c3cc(F)ccc3c2C[C@@H]2C[C@H](O)CN2C(=O)[C@H](CC)NC(=O)[C@H](C)NC)[nH]c2cc(F)ccc12 [Birinapant] | 148 |  |
| CN(C)/[N+]([O-])=N/Oc1cc(ON[N+](=O)N2CCN(C(=O)c3cc(Cc4n[nH]c(=O)c5ccccc45)ccc3F)CC2)c([N+](=O)[O-])cc1[N+](=O)[O-] + CC[C@H](NC(=O)[C@H](C)NC)C(=O)N1C[C@@H](O)C[C@H]1Cc1c(-c2[nH]c3cc(F)ccc3c2C[C@@H]2C[C@H](O)CN2C(=O)[C@H](CC)NC(=O)[C@H](C)NC)[nH]c2cc(F)ccc12 [Birinapant] | 162 |  |
| COc1ccc(-c2nc(N3CCOCC3)c3sc(CN(C)c4ncc(C(=O)NO)cn4)cc3n2)cn1 + CC[C@H](NC(=O)[C@H](C)NC)C(=O)N1C[C@@H](O)C[C@H]1Cc1c(-c2[nH]c3cc(F)ccc3c2C[C@@H]2C[C@H](O)CN2C(=O)[C@H](CC)NC(=O)[C@H](C)NC)[nH]c2cc(F)ccc12 [Birinapant] | -204 | -1340 |
| Cc1nc(N)ncc1-c1nc(N2CCOCC2)c2sc(C(C)(C)O)cc2n1 + CC[C@H](NC(=O)[C@H](C)NC)C(=O)N1C[C@@H](O)C[C@H]1Cc1c(-c2[nH]c3cc(F)ccc3c2C[C@@H]2C[C@H](O)CN2C(=O)[C@H](CC)NC(=O)[C@H](C)NC)[nH]c2cc(F)ccc12 [Birinapant] | -47.1 |  |
| O=C(c1cc(Cc2n[nH]c(=O)c3ccccc23)ccc1F)N1CCN(C(=O)C2CC2)CC1 [Olaparib] + CC[C@H](NC(=O)[C@H](C)NC)C(=O)N1C[C@@H](O)C[C@H]1Cc1c(-c2[nH]c3cc(F)ccc3c2C[C@@H]2C[C@H](O)CN2C(=O)[C@H](CC)NC(=O)[C@H](C)NC)[nH]c2cc(F)ccc12 [Birinapant] | -98.9 | -1730 |
| CN1C(=O)C[C@@H](C(=O)N[C@@H](Cc2c[nH]cn2)C(=O)N2CCC[C@H]2C(N)=O)NC1=O [Taltirelin] + CC[C@H](NC(=O)[C@H](C)NC)C(=O)N1C[C@@H](O)C[C@H]1Cc1c(-c2[nH]c3cc(F)ccc3c2C[C@@H]2C[C@H](O)CN2C(=O)[C@H](CC)NC(=O)[C@H](C)NC)[nH]c2cc(F)ccc12 [Birinapant] | 10.4 |  |
| N#CN=C(NCCCCCCOc1ccc(Cl)cc1)Nc1ccncc1 + CC[C@H](NC(=O)[C@H](C)NC)C(=O)N1C[C@@H](O)C[C@H]1Cc1c(-c2[nH]c3cc(F)ccc3c2C[C@@H]2C[C@H](O)CN2C(=O)[C@H](CC)NC(=O)[C@H](C)NC)[nH]c2cc(F)ccc12 [Birinapant] | -214 | -1410 |
| CC(C)C[C@@H](C=O)NC(=O)[C@H](CC(C)C)NC(=O)[C@H](CC(C)C)NC(=O)OCc1ccccc1 + CC[C@H](NC(=O)[C@H](C)NC)C(=O)N1C[C@@H](O)C[C@H]1Cc1c(-c2[nH]c3cc(F)ccc3c2C[C@@H]2C[C@H](O)CN2C(=O)[C@H](CC)NC(=O)[C@H](C)NC)[nH]c2cc(F)ccc12 [Birinapant] | 36.9 |  |
| O=C(NC1CC1)c1cccc(-c2ccc3c(NC(=O)C4CC4)n[nH]c3c2)c1 + CC[C@H](NC(=O)[C@H](C)NC)C(=O)N1C[C@@H](O)C[C@H]1Cc1c(-c2[nH]c3cc(F)ccc3c2C[C@@H]2C[C@H](O)CN2C(=O)[C@H](CC)NC(=O)[C@H](C)NC)[nH]c2cc(F)ccc12 [Birinapant] | 81.8 |  |
| N#Cc1ccc(COC[C@H]2O[C@@H](n3c(NCc4ccc(Cl)c(Cl)c4)nc4c(N)ncnc43)[C@H](O)[C@@H]2O)cc1 + CC[C@H](NC(=O)[C@H](C)NC)C(=O)N1C[C@@H](O)C[C@H]1Cc1c(-c2[nH]c3cc(F)ccc3c2C[C@@H]2C[C@H](O)CN2C(=O)[C@H](CC)NC(=O)[C@H](C)NC)[nH]c2cc(F)ccc12 [Birinapant] | -237 |  |
| COc1ccc(S(=O)(=O)N(C(C)=O)c2ccccc2/C=C/c2cc[n+]([O-])cc2)cc1 + CC[C@H](NC(=O)[C@H](C)NC)C(=O)N1C[C@@H](O)C[C@H]1Cc1c(-c2[nH]c3cc(F)ccc3c2C[C@@H]2C[C@H](O)CN2C(=O)[C@H](CC)NC(=O)[C@H](C)NC)[nH]c2cc(F)ccc12 [Birinapant] | -72.6 |  |
| Cc1n[nH]c(C)c1Cc1sc2c(c1C(=O)N1C[C@H](O)CO1)c(=O)n(C)c(=O)n2CC(C)C + CC[C@H](NC(=O)[C@H](C)NC)C(=O)N1C[C@@H](O)C[C@H]1Cc1c(-c2[nH]c3cc(F)ccc3c2C[C@@H]2C[C@H](O)CN2C(=O)[C@H](CC)NC(=O)[C@H](C)NC)[nH]c2cc(F)ccc12 [Birinapant] | 60.3 |  |
| CC(C)(O)c1cc2nc(-c3cnc(N)nc3)nc(N3CCOCC3)c2s1 + CC[C@H](NC(=O)[C@H](C)NC)C(=O)N1C[C@@H](O)C[C@H]1Cc1c(-c2[nH]c3cc(F)ccc3c2C[C@@H]2C[C@H](O)CN2C(=O)[C@H](CC)NC(=O)[C@H](C)NC)[nH]c2cc(F)ccc12 [Birinapant] | 72.3 |  |
